# Most compounds without a hit are left out; they make up all but 18% or so of the library.
# TDP1 cell noCPT = qHTS for Inhibitors of human tyrosyl-DNA phosphodiesterase 1 (TDP1): qHTS in cells in absence of CPT; DT40 Tdp1-/- hTDP1 cells, no CPT, ATP luminescence, 48 h; actives 15% (n = 420,000); AID 686978, 2013; Potency, µM (top dose mostly 46.2 µM), most hits filed as inhibitors; note: nearly all actives have a fitted effect of over 55% in size
#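 Seeded 400 DT40-hTDP1 cells/well (vehicle DMSO, no 20 nM CPT); pinned compounds; ≥48 hr at 37 °C; CellTiter-Glo luminescence as viability measure.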
# LDHA block = qHTS assay for inhibitors of human lactate dehydrogenase; L-lactate dehydrogenase A chain (Homo sapiens), P00338; purified LDHA, NADH/diaphorase-resazurin fluorescence; active compounds read low; activity change, % (values are at about 110 or 230 µM); actives 0.15% (n = 480,000); AID 1347041, 2019; in the data active = activity change below about -30%; inconclusive = mostly about -25% to -30%
#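 Enzyme activity of human lactate dehydrogenase 5 (2 nM; 0.06 mM NADH, 0.2 mM pyruvate, 5 min, RT) is measured via a resazurin/diaphorase fluorescence readout of residual NADH.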
# VP16 counter = VP16 counterscreen qHTS for inhibitors of ROR gamma transcriptional activity. Drosophila S2 Gal4-VP16 UAS-luciferase, luminescence, 20 h. Potency, µM (series often up to 53.6 µM), most hits filed as inhibitors. actives 3.5% (n = 310,000). AID 2546, 2010;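 note: Gal4-VP16 expression switched on by copper sulfate through the metallothionein promoter; nearly all actives have a fitted effect of over 50% in size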
# IL-1B inflam inh = qHTS for Inhibitors of Inflammasome Signaling: IL-1-beta AlphaLISA Primary Screen; THP-1 LPS/ATP IL-1B secretion, AlphaLISA, 16 h; active compounds read low; actives 4.7% (n = 360,000); activity change, % at 57.5 µM; AID 743279, 2014; in the data active = activity change below about -50%; inconclusive = mostly about -30% to -49%
#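 THP-1 cells pretreated 1 hr with compounds (up to 57.5 uM final), then stimulated with LPS (250 ng/mL final) plus ATP (1.25 mM final); secreted IL-1B measured by AlphaLISA after 16 hr, decreased signal indicating inhibition.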
# RORg inh = qHTS for inhibitors of ROR gamma transcriptional activity; Nuclear receptor ROR-gamma (Mus musculus), P51450; Drosophila S2 Gal4-RORgamma UAS-luciferase reporter, 20 h; Potency, µM (doses to about 53.6 µM), most hits filed as inhibitors; actives 5.4% (n = 310,000); AID 2551, 2010; note: nearly all actives have a fitted effect of over 60% in size
# Target sequence (P51450 whole entry, looked up, the tested form may be a part): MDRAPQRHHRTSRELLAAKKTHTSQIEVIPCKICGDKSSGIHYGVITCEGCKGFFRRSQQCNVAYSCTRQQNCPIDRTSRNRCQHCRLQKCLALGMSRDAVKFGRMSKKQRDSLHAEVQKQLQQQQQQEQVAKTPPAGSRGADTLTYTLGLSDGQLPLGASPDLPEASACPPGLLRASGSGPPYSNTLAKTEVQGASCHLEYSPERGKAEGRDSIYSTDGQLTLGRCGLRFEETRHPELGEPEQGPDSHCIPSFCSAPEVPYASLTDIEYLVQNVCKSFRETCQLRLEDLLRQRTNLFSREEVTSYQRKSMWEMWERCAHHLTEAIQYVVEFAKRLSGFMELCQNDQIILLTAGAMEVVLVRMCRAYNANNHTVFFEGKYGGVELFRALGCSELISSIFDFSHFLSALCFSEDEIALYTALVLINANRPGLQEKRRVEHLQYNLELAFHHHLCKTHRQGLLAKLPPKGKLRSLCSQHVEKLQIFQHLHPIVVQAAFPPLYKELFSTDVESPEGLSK
#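 ROR gamma transcriptional activity was tracked as Gal4-UAS luciferase output in stably transfected Drosophila Schneider cells, with compound added 1 hr before 700 uM copper sulfate induction and a 20 hr ambient-temperature incubation.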
# DT40 TDP1 CPT = qHTS for Inhibitors of human tyrosyl-DNA phosphodiesterase 1 (TDP1): qHTS in cells in presence of CPT. actives 12% (n = 420,000). Potency, µM (highest dose often 46.2 µM), hits mostly inhibitors. chicken DT40 Tdp1-/-;hTDP1 cells + 20 nM CPT, ATP luminescence, 48 h; note: nearly all actives have a fitted effect of over 55% in size
#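 Chicken DT40 Tdp1-/- cells complemented with human TDP1, 400 cells/well, exposed to compounds plus 20 nM camptothecin for at least 48 h at 37 C; viability read as ATP content by CellTiter-Glo luminescence.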
# Hits are given with their value; - = inactive; ? = inconclusive; . = not tested or not shown; [ ] = another dose, or the depositor's remark. Unless noted, calls come from the whole dose curve; as a rule, active = well fitted curve in the direction sought with a large enough effect; inconclusive = small, poorly fitted or top-dose-only effect, or another doubt; inactive = no such curve, though single readings can be large; an effect the other way counts as inactive or inconclusive.
SMILES,TDP1 cell noCPT,LDHA block,VP16 counter,IL-1B inflam inh,RORg inh,DT40 TDP1 CPT
Cc1ccc(NC(=O)CN2c3ccc(S(N)(=O)=O)cc3CC2C)c(F)c1 (stereo unspecified),.,-,.,.,.,.
Cc1oc2ncn(CC(C)C)c(=O)c2c1C(=O)NCCc1ccc(Cl)cc1,14.6µM,-,.,.,.,?
N#CC(Sc1ccccn1)c1ccc(Cl)cc1 (stereo unspecified),?,-,-,-100,-,?
Cc1c(C(=O)N2CCOCC2)c(S(=O)(=O)Nc2ccc(C(C)C)cc2)c(C)n1C,?,-,-,-,-,13µM
Cc1ccccc1OCc1ccc(C(=O)N2CCOCC2)o1,-,-,-,-,-,-
CN(C)CCCNC(C(=O)O)c1cn(CCC(=O)O)c2cc(Br)ccc12 (stereo unspecified),.,-,.,.,.,.
Cc1ccc([N+](=O)[O-])cc1N/C=C1\CCc2ccccc2C1=O,?,-,?,-,-,20.6µM
Cc1cc(NC(=O)c2ccc(Cl)cc2)n(CCOC(=O)c2ccc(Cl)cc2)n1,?,-,16µM,-,?,?
C=C(C)Cn1c(SCCOCC)nc2c1c(=O)[nH]c(=O)n2C,.,-,.,.,.,.
CCOC(=O)/C=C1\CN(Cc2ccc(OC)cc2)S(=O)(=O)c2ccc(C(F)(F)F)cc21,11.2µM,.,.,.,.,12.6µM
Cn1cc(CN2CCC(CO)CC2)c(-c2ccc(Oc3ccccc3)cc2)n1,?,-,-,-,-,?
CCCCCCCCC1=NCCc2c1[nH]c1ccccc21,20.6µM,-,-,-94.1,-,?
COc1cc(OC)c2c(-c3cccc(/C=C/c4ccc(F)cc4)c3)cc(=O)oc2c1,18µM,-,-,-,-,21µM
O=C(O)/C=C/c1cc(Cl)ccc1OCc1ccccc1Br,.,-,.,.,.,.
Cc1cccc(NC(=O)c2ccccc2NC(=O)CC23CC4CC(CC(C4)C2)C3)c1,.,-,.,.,.,.
O=C(CN1C(=O)NC2(CCCC2)C1=O)Nc1ccc(F)c(Cl)c1,-,-,-,-,-,-
Cc1nc2ccc(NC(=O)c3cccc(S(=O)(=O)N(C)c4ccccc4)c3)cc2s1,6.51µM,-,-,-,?,3.66µM
CCN(CC)CCCNc1nc(CN2CCOCC2)nc2sc3c(c12)CCC3,-,-,-,-,-,-
O=C(Nc1ccccc1C(F)(F)F)c1ccc(Cl)c(Cl)c1,.,-,.,.,.,.
COc1cccc2c1C(=O)c1c(O)c3c(c(O)c1C2=O)C[C@](O)(C(C)=O)C[C@H]3O[C@@H]1C[C@@H](N)[C@@H](O)[C@@H](C)O1,0.092µM,-,.,?,.,0.1µM
CCOc1ccc2cc(S(=O)(=O)N3CCCCC3)ccc2c1,?,-,-,-,?,29µM
C/C(=N\NC(=S)NCc1ccccc1)c1cccc(Br)c1,21µM,-,-,-,?,15µM
Cc1[nH]c(=S)sc1Cc1ccc(F)cc1,?,-,10µM,-,3.98µM,-
Cc1ccc(OCCC(=O)N2CCN(S(=O)(=O)c3cccs3)CC2)cc1,.,-,.,.,.,.
O=c1c(-c2ccccc2)nc2ccccc2n1C(c1ccccc1)c1nc2ccccc2[nH]1 (stereo unspecified),-,-,.,-53,.,-
COc1ccc(NC(=O)c2nnn(Cc3nc(-c4cc(Br)ccc4OC)oc3C)c2C)cc1,18µM,-,.,.,.,-
Cc1ccc(C(O)c2ncc(-c3cccc4ccccc34)[nH]2)cc1F (stereo unspecified),?,-,.,-,.,?
CC(=O)N1CCN(c2ccc(NC(=O)c3ccc(Cl)cc3)cc2)CC1,-,-,-,-,-,-
Cc1ccc(CSc2ccc3nnc(-c4ccccn4)n3n2)cc1,16.4µM,-,-,-,-,11.6µM

# Screens deposited in PubChem BioAssay by National Center for Advancing Translational Sciences (NCATS).
